The campaign covered roughly 320,000 compounds. About 2,100 (0.66%) were called active. Roughly 53% stayed inconclusive and do not appear here. Calls follow the shape of the dose curve; as a rule, active = well fitted inhibition curve with a large enough effect in the signal ratio, with a control signal flat (not every such curve was filed as active); inconclusive = small, poorly fitted or top-dose-only effect, or effect the other way, or a change in a side signal; inactive = flat fitted curve, though single readings scatter; the % refers to the signal ratio. The list comes from a sample in which actives are over-represented; it also holds similar structures and randomly drawn compounds.
Experiment: qHTS Assay for Lipid Storage Modulators in Drosophila S3 Cells;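 as to cell number change: cells counted by Cell Tracker Red CMTPX staining in the red channel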; as to lipid storage change, negative = inhibition: % is scaled to controls: 0 for no effect and ±100 for the full control effect
Conditions: BODIPY lipid droplet fluorescence, 18-24 h, cells fed with added oleic acid; cell number change: measured here: cell count max response; series mostly up to 46.1 µM; lipid storage change, negative = inhibition: at the top concentration
How it was run: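 Drosophila S3 cells loaded with oleic acid (400 uM, as added) and compounds at several concentrations; lipid droplets imaged by 488-nm laser-scanning cytometry, 500–530 nm intensity and object ratio to cell channel. Percent activity normalized to 20 uM Triacsin C.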
Potency is read from the fitted curve at half-maximal effect.

Compound	lipid storage change, negative = inhibition	cell number change [%]	Potency	outcome
CCn1c(CSCc2ccc(C)cc2)nnc1SCC(=O)NCc1ccccc1		-15.2	20.6 µM (active)	
Cc1ccc(C)c(OCCC(=O)Nc2cccc(S(=O)(=O)N3CCCCC3)c2)c1		-9.88	7.31 µM (active)	
COc1cc(NC(=O)CSc2nnnn2C2CCCC2)cc(OC)c1		5.13		inactive
COC(=O)c1sc(=S)n(-c2ccccc2)c1N			11.6 µM (active)	
Cc1ccc2[nH]c(=O)c(CN(CCCN(C)C)C(=S)NCCc3ccccc3)cc2c1	-2.53% (inactive)	-4.82		
CCOCCCNC(=O)CCC(=O)NNc1nc2ccccc2c2nc(-c3ccccc3)nn12		-6.89		inactive
COc1ccccc1N1CCN(C(=O)C(=O)c2cn(CC(=O)N3CCCCCC3)c3ccccc23)CC1		-23.8	11.6 µM (active)	
CC(C)Cc1nnc(NC(=O)C2CCN(C(=O)c3ccc(F)cc3)CC2)s1				inactive
COc1ccc(S(=O)(=O)NC(C)C(=O)Nc2ccccc2F)cc1 (stereo unspecified)	11.5% (inactive)	4.07		
CCOC(=O)C1CCN(CCC(=O)Nc2ccc(Br)c(C)c2)CC1	-7.09% (inactive)	0.794		
COc1cc(NC(=O)CCc2c(C)[nH]c(=O)c(C#N)c2C)cc(OC)c1		-2.94	0.058 µM (active)	
CCCCc1cc(=O)oc2c(C)c(OCC(=O)NCCN3CCOCC3)ccc12		-17	8.2 µM (active)	
COc1ccc(CNC(=O)CN(Cc2ccc(Cl)cc2)S(=O)(=O)c2ccccc2)cc1		26.1	20.6 µM (active)	
CCOc1ccccc1OCC(=O)NN1Cc2ccccc2C1=N				inactive
CCc1ccc(-c2cc(C)no2)cc1S(=O)(=O)N1CCN(c2ccccc2OC)CC1	-26.9% (inactive)	23.3		
CCCN(CCC)S(=O)(=O)c1cc(CN2C(=O)c3cccnc3C2=O)ccc1OC	24.4% (inactive)	9.22		
Cc1c(C)c(C)c(S(=O)(=O)NCCC(=O)N2CCN(Cc3ccc(C#N)cc3)CC2)c(C)c1C	-6.69% (inactive)	10.7		
COc1ccc2[nH]c(C(=O)O)c(CCN3C(=O)c4ccc(C(=O)O)cc4C3=O)c2c1				inactive
CN1C(=S)SC(C)(NO)C1(C)C (stereo unspecified)		-11.6	5.17 µM (active)	
O=C(Nc1ccc(Cl)cc1)Nc1ccon1	-1.42% (inactive)	28.2		
CCOC(=O)c1sc(NC(=O)OC)c(C(=O)OC)c1C	-9.1% (inactive)	11.2		
CCCCNC(=O)C1CCCN1C(=O)NC1CCCCC1 (stereo unspecified)	-1.43% (inactive)	9.73		
COCCn1c(SCC(=O)Nc2cc(C)on2)nc2c(c1=O)SC(C)C2 (stereo unspecified)	15.1% (inactive)	9.04		
COc1cccc(-c2nc(=S)c3c(o2)CCCC3)c1		9.57		inactive

Compound	lipid storage change, negative = inhibition	cell number change [%]	Potency	outcome
CC(C)(C)c1ccc(/C=N/NC(=O)c2ccccn2)cc1	13.5% (inactive)	6.33		
CCCN1CCN(C(=O)C2CCN(c3ncnc4c3nc3n4CCCCC3)CC2)CC1		-18.8		inactive
Cc1ccc(OCc2nnc(NC(=O)OCC(C)C)s2)c(C)c1				inactive
Cc1ccc(-c2c(C(=O)Nc3ccccc3C)c(C)[nH]c(=S)c2C#N)o1	-6.96% (inactive)	5.19		
COC(=O)C1=C(NC(=O)C2CCCCC2)CCS1	1.08% (inactive)	-10		
CC(C)Oc1cccc(C(=O)O)c1		0.0714	16.4 µM (active)	
Cc1ccc(CC(=O)Nc2ncc([N+](=O)[O-])s2)cc1	-18.5% (inactive)	2.17		
CCn1c(=O)cc(OCC(=O)Nc2ccc(C)cn2)c2ccccc21	23.2% (inactive)	8		
CC(=O)Nc1ccc(Nc2nnc(-c3ccc(O)cc3)c3ccccc23)cc1	7.47% (inactive)	9.07		
O=C(COC(=O)C1COc2ccccc2O1)Nc1cccc(Cl)c1 (stereo unspecified)	3.3% (inactive)	-13.4		
Cc1ccc(C(=O)OCC(=O)NCCC2=CCCCC2)cc1N	1.1% (inactive)			
CC(C)(C)NC(=O)c1cc(-c2ccccc2)n[nH]1	4.25% (inactive)			
CCn1c(SCC(=O)c2ccccc2)nc2c(c1=O)SC(C)C2 (stereo unspecified)				inactive
Cc1ccc(-c2cc(-c3ccccc3)c(C#N)c(Br)n2)cc1	6.63% (inactive)	-11.3		
O=C(c1ccco1)N1CCCC(c2nc3c(nnn3Cc3ccccc3)c(=O)[nH]2)C1 (stereo unspecified)	7.52% (inactive)	1.8		
COc1ccc(CSc2nnc(C)s2)cc1F	3.56% (inactive)	9.99		
CCn1cc(SCC(=O)NCC2CCCO2)c2ccccc21 (stereo unspecified)	-5.87% (inactive)	-11.7		
CCC(C)Nc1cc(C)c(C#N)c2nc3ccccc3n12 (stereo unspecified)	6.81% (inactive)	5.52		
CC(C)CCNC(=O)c1cc([N+](=O)[O-])ccc1N1CCOCC1		-14		inactive
COc1cccc(C(=O)COc2cccc(NC(=O)c3cccc([N+](=O)[O-])c3)c2)c1		20	18.4 µM (active)	
Cn1c(=O)c2sccc2n2c(CCCC(=O)Nc3ccc(F)cc3F)nnc12		-23.8	9.2 µM (active)	
CCOc1ccc(CNC2CCCCCCC2)cc1OC	-10.8% (inactive)	-6.56		
CCOC(=O)c1c(NC(=O)CSc2nnc(C)s2)sc2c1CCCCC2	-31.7% (inactive)	-12.5		

From PubChem BioAssay AID2685 (National Center for Advancing Translational Sciences (NCATS), 2010)
